± gives the uncertainty stated by the source. Whole data set: some 9,900 compounds, median “viability index relative to DMSO control” near 1, cut for the lowest 2% near 0.85. The entries come from a sample that favours the lowest values as a whole.

The test concerns Plasmodium falciparum NF54 stage V gametocytes. The experiment in a line: viability index relative to DMSO control (fraction); higher = less gametocyte killing. The conditions noted are these: 2.5 µM, incubation time: 72 h. The procedure: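 Broad DOS informer set and blood-stage-active DOS compounds screened in duplicate at 2.5 µM against P. falciparum NF54 stage V gametocytes with the serum-free one-step SaLSSA (1536-well): 72 h at 37 °C under low oxygen, then saponin lysis and MitoTracker Red CMXRos staining, with high-content imaging. Viability index = viable-object count divided by the plate mean of DMSO wells (0 = killed, about 1 = inactive).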

The mark [1] stands for this setting: library set: Broad Institute DOS.
Setting [2] is: library set: Broad Institute Blood Stage.

Take `COc1cccc(-c2ccc3n(c2=O)C[C@@H]2[C@@H](CO)[C@H](C(=O)N(C)C)[C@H]3N2C(=O)c2ccccn2)c1`: the viability index under setting [1] came to 1.04 ± 0.017. Under setting [1], `CCC(=O)N1CC2(C1)[C@@H](c1ccc(-c3cccc(C)c3)cc1)[C@@H](CO)N2S(C)(=O)=O` came in with a viability index of 1.057 ± 0.0069. As to `CC(C)(C)[S@@](=O)N1Cc2cc(C(=O)NCCc3ccncc3)nc(-c3cccc(-c4cccc(C#N)c4)c3)c2[C@H]1CCO`, the viability index under setting [1] came out at 1.06 ± 0.084.

`COc1ccc2c3c([C@H](CO)N(C[C@]33CCN(CC3)C(=O)Nc3ccc(F)cc3F)C(=O)Nc3ccc(F)cc3)n(C)c2c1` yielded a viability index under setting [1] of 1.04 ± 0.029. On the same count and under the same terms, in the case of `Cc1noc(C)c1S(=O)(=O)Nc1ccc2c(c1)C(=O)N([C@@H](C)CO)C[C@H](C)[C@H](CN(C)Cc1ccc(C(=O)O)cc1)OCCCC[C@H](C)O2` it was 1.14 ± 0.051. Take `C[C@H](CO)N1C[C@H](C)[C@H](CN(C)Cc2ccc(-c3ccccc3)cc2)Oc2c(NS(C)(=O)=O)cccc2C1=O`: the viability index under setting [1] was determined as 0.827 ± 0.011. The same measure, in the same setting: to `COc1ccc2c3c([nH]c2c1)[C@@H](CO)N(C[C@]31CCN(CC1)C(=O)Nc1ccccc1)S(C)(=O)=O` belongs 0.99 ± 0.15; to `C/C=C/c1ccc([C@H]2[C@H]3CNC[C@@H]2N3C(=O)Nc2ccc3c(c2)OCO3)cc1`, 1.05 ± 0.093; to `CCCC#Cc1cnc2c(c1)C(=O)N([C@@H](C)CO)C[C@@H](C)[C@H](CN(C)C(=O)Nc1cc(F)ccc1F)O2`, 1.05 ± 0.041. Still for that read-out and setting: in the case of `Cc1ccc(CN2CC(=O)N3[C@H](CO)[C@@H](c4ccc(-c5ccccc5F)cc4)[C@H]3C2)cc1` it was 1.05 ± 0.062; in that of `O=C(Cc1cccnc1)N1CC(=O)N2[C@H](CO)[C@@H](c3ccc(C#CC4CCCCC4)cc3)[C@@H]2C1`, 1.07 ± 0.032. Still for that read-out and setting: to `COc1cccc(S(=O)(=O)N2CCCCN3[C@H](CO)[C@H](c4ccc(C#CCC(C)C)cc4)[C@H]3C2)c1` belongs 0.6428 ± 0.0032. `C[C@H]1CN([C@@H](C)CO)C(=O)c2cc(C#Cc3ccccc3)cnc2O[C@H]1CN(C)C(=O)c1ccccc1` yielded a viability index under setting [1] of 0.572 ± 0.14. Regarding `COc1ccc2c3c([C@H](CO)N(CC4CCOCC4)C[C@]33CN(Cc4nccs4)C3)n(C)c2c1`, the viability index under setting [1] was found to be 1.08 ± 0.019. Still for that read-out and setting: in the case of `O=C(c1ccccn1)N1CC2(C1)[C@@H](c1ccccc1)[C@@H](CO)N2C(=O)C1CCCCC1` it was 1.041 ± 0.0089; in that of `O=S(=O)(c1ccccc1)N1CCCCN2[C@H](CO)[C@@H](c3ccc(C#CC4CCCC4)cc3)[C@H]2C1`, 1.03 ± 0.056.

For the compound `O=C(Cc1cccnc1)N1CC(=O)N2[C@H](CO)[C@H](c3ccc(C#CC4CCCCC4)cc3)[C@H]2C1`, the viability index under setting [1] was found to be 0.801 ± 0.073. Still for that read-out and setting: to `CC(C)CC#Cc1ccc([C@@H]2[C@@H](CO)N3CCCCN(C(=O)Nc4ccccc4)C[C@H]23)cc1` belongs 0.844 ± 0.032. `OC[C@H]1CC[C@@H]2O[C@H](CCc3ccc(C#CCc4ccccc4)cc3)[C@H](n3cc(-c4ccccc4)nn3)C[C@@H]2O1` had a viability index under setting [2] of 0.781 ± 0.043. For `C[C@H]1CCCCO[C@H](CN(C)S(=O)(=O)c2ccc(F)cc2)[C@@H](C)CN([C@@H](C)CO)C(=O)c2cc(N(C)C)ccc2O1`, under setting [1], the viability index is 1.09 ± 0.17. `O=C(CCN1CCCCC1)N[C@H]1CC[C@@H](CCn2cc(-c3cccc(F)c3)nn2)O[C@H]1CO` yielded a viability index under setting [1] of 1.07 ± 0.038. Same read-out and setting: to `C/C=C/c1ccc2c(c1)O[C@H](CN(C)C(=O)Nc1ccc(OC)cc1)[C@H](C)CN([C@H](C)CO)S2(=O)=O` belongs 1.056 ± 0.0059; to `C[C@@H]1COCn2nncc2CC[C@H](Cc2cccc(Cl)c2)C(=O)N1`, 1.09 ± 0.051; to `CO[C@@H]1CN(C)C(=O)c2cc(NC(=O)Nc3cccc(Cl)c3)ccc2OC[C@H](C)N(C(=O)Nc2c(C)noc2C)C[C@H]1C`, 1.07 ± 0.019. The same measure, in the same setting: in the case of `C[C@H](CO)N1C[C@H](C)[C@H](CN(C)Cc2ccc(Oc3ccccc3)cc2)Oc2ccc(N(C)C)cc2C1=O` it was 1.01 ± 0.043.

Compound `N#C[C@H]1[C@@H](c2ccc(-c3cccc(F)c3)cc2)[C@H](CO)N1C(=O)NC1CCCC1` had a viability index under setting [1] of 1.055 ± 0.0015.

Under setting [1], `CN(C)C(=O)c1cccc(-c2ccc([C@@H]3[C@H]4CN(C(=O)C5CCC5)CC(=O)N4[C@H]3CO)cc2)c1` gave a viability index of 0.9976 ± 0.0084. The same measure, in the same setting: in the case of `C[C@H](CO)N1C[C@H](C)[C@H](CN(C)C(=O)Nc2cccc(C(F)(F)F)c2)OCc2cn(nn2)CCCC1=O` it was 1.01 ± 0.036; in that of `CN(C)CC(=O)N1[C@H](C(=O)Nc2nccs2)[C@@H](CO)[C@@H]2Cn3c(ccc(C4=CCCCC4)c3=O)[C@@H]21`, 1.02 ± 0.015. The same measure, in the same setting: to `C/C=C/c1ccc2n(c1=O)C[C@@H]1[C@@H](CO)[C@H](C(=O)NCC)N(Cc3cccc(F)c3)[C@H]21.C/C=C\c1ccc2n(c1=O)C[C@@H]1[C@@H](CO)[C@H](C(=O)NCC)N(Cc3cccc(F)c3)[C@H]21` belongs 0.99 ± 0.091; to `COc1ccc2c3c([C@H](CO)N(C[C@]33CCN(CC3)C(=O)c3ccccc3)C(=O)c3ccccc3)n(C)c2c1`, 0.979 ± 0.13; to `CCC(=O)N1C[C@]2(CCN(CC2)C(=O)Nc2ccccc2F)c2c([nH]c3cc(OC)ccc23)[C@@H]1CO`, 0.642 ± 0.081. The compound `C[C@@H]1CN([C@@H](C)CO)C(=O)c2cc(C#Cc3ccccc3)cnc2O[C@@H]1CN(C)C(=O)c1ccccc1` yielded a viability index under setting [1] of 1.08 ± 0.028. Compound `COc1ccc(cc1)S(=O)(=O)N1C[C@@]2(C1)CN([C@H](CO)c1c2c2ccc(OC)cc2n1C)C(=O)CN(C)C` registered a viability index under setting [1] of 0.841 ± 0.028. Under setting [2], `C[C@H](CO)N1C[C@H](C)[C@H](CN(C)C(=O)C2CCCCC2)Oc2ncc(C#Cc3cccc(F)c3)cc2C1=O` had a viability index of 0.62 ± 0.074. `CN(C)C(=O)c1cccc(-c2ccc3c(c2)[C@H]2[C@H](CCN2C(=O)c2cnccn2)[C@@H](CO)N3)c1` displayed a viability index under setting [1] of 1.16 ± 0.02. In turn, `O=C(CN1CCOCC1)N[C@H]1CC[C@H](CCn2cc(C3CC3)nn2)O[C@@H]1CO` gave a viability index under setting [1] of 1.16 ± 0.021. Same read-out and setting: to `C[C@@H]1CN([C@H](C)CO)C(=O)c2cc(C#Cc3ccccc3)cnc2O[C@H]1CN(C)C(=O)c1ccccc1` belongs 0.965 ± 0.019; to `COc1ccc2c3c([nH]c2c1)[C@H](CO)N(C[C@]31CN(CC2CC2)C1)C(=O)CN(C)C`, 1.07 ± 0.032. Take `COc1ccc(C#Cc2cccc(-c3nc(C(=O)Nc4ccc(-c5ccccc5)cc4)cc4c3[C@@H](CCO)N(S(=O)C(C)(C)C)C4)c2)cc1OC` (some centres undefined): the viability index under setting [1] turned out to be 1.016 ± 0.0075.

Compound `CC(C)NC(=O)Nc1cccc2c1O[C@H](CN(C)C(=O)Nc1ccccc1)[C@@H](C)CN([C@@H](C)CO)C2=O` had a viability index under setting [1] of 1.09 ± 0.07. For the compound `COc1ccc(-c2ccc([C@H]3[C@H]4CNC[C@@H]3N4S(=O)(=O)c3cn(C)cn3)cc2)cc1`, under setting [1], the viability index stood at 1.0563 ± 0.00097. Still for that read-out and setting: to `C[C@H]1CN([C@@H](C)CO)C(=O)CCCn2nncc2CO[C@@H]1CN(C)Cc1ccccc1C(=O)O` belongs 1.04 ± 0.031; to `COCC(=O)N1CC(=O)N2[C@H](CO)[C@H](c3ccc(C#CC4CC4)cc3)[C@H]2C1`, 1.11 ± 0.027; to `O=C(C[C@@H]1CC[C@H]2NC[C@@H](O)COC[C@@H]2O1)NC1Cc2ccccc2C1`, 0.9847 ± 0.0032.

Compound `COc1ccc(S(=O)(=O)N(C)C[C@H]2OCCCC[C@H](C)Oc3ccc(NC(=O)Cc4ccccc4)cc3C(=O)N([C@H](C)CO)C[C@@H]2C)cc1` returned a viability index under setting [1] of 0.994 ± 0.022. Turning to `C[C@H]1CN([C@@H](C)CO)C(=O)c2cc(/C=C/c3ccccc3)cnc2O[C@@H]1CN(C)C(=O)C1CCCCC1`, the viability index under setting [2] was found to be 0.643 ± 0.072. `COc1ccc(NC(=O)N(C)C[C@@H]2Oc3c(NC(=O)CCCCCC(=O)Nc4ccccc4N)cccc3C(=O)N([C@H](C)CO)C[C@H]2C)cc1` yielded a viability index under setting [1] of 0.893 ± 0.012.

(Values after the supplement of paper PMC4723716.)
